Measured values: the supplement of paper PMC6555819

The sequences below were run on LXRb homodimer (NR concentration 270 nM) (assay: PBM binding z-score (relative to random genomic background probes); higher = stronger binding; sequences stand for … in GC…GCGATTGACAGCGTAGAATGAAGG).
Method in brief: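 Antibodies against each partner of ligand-free nuclear receptor dimers (one per run) detected binding on custom Agilent 4×180K protein-binding microarrays after 1 h incubation. The double-stranded probes had 34-nt variable regions carrying direct-repeat seeds, single-nucleotide variants, half-site ablations and random human genomic background sequences. Binding z-scores, from regression-normalized fluorescence, use the random background probes as reference.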

For CGATCTAGGTCACCAGGACAGTGAAGAGGTTGGA, which PBM binding z-score is on record?
Its PBM binding z-score is -0.455.

How did the PBM binding z-score turn out when CGAACTAGATCACCAGGACAGTGAAGAGGTTGGA was run?
Its PBM binding z-score is -0.495.

Which PBM binding z-score does the source give for CGAACTAGGTCACCTGGACAGTGAAGAGGTTGGA here?
The PBM binding z-score was -0.443.

How did the PBM binding z-score turn out when ATATGTAGGTTAGGGTCTTTCAGAAAGTAGGGAA was run?
The PBM binding z-score was 1.11.

CGAACTAGGTCAAAGGACAGTGGAAGGCGACGTA was tested. Which PBM binding z-score did it give?
The PBM binding z-score was -0.761.

With CGAACTAGGTCACCAGGACAGTGCAGAGGTTGGA as the sequence, how does the PBM binding z-score read?
Its PBM binding z-score is -0.667.

How did the PBM binding z-score turn out when CGAACTAGGTCAAAGGACAGTGATAGGCGACGTA was run?
The PBM binding z-score was -0.0452.

Which PBM binding z-score does the source give for ATATGTAGGTTAGTGTCATTCAGAAAGTAGGGAA here?
Its PBM binding z-score is 0.974.

With CGTACTAGGTCACCAGGACAGTGAAGAGGTTGGA as the sequence, how does the PBM binding z-score read?
The PBM binding z-score was -0.0806.

ATATGTAGGTTAGGCTCATTCAGAAAGTAGGGAA was tested. Which PBM binding z-score did it give?
The PBM binding z-score was 0.223.

ATATGCAGGTTAGGGTCATTCAGAAAGTAGGGAA was tested. Which PBM binding z-score did it give?
The PBM binding z-score was 0.909.

CGAACTAGGTCACCAGGAGAGTGAAGAGGTTGGA was tested. Which PBM binding z-score did it give?
Its PBM binding z-score is -0.287.

Which PBM binding z-score does the source give for CGAACTAGGTCAAATGACAGTGAAAGGCGACGTA here?
The PBM binding z-score was 0.271.

How did the PBM binding z-score turn out when CGAACTAGGTCAAAGGACAGTGACAGGCGACGTA was run?
The PBM binding z-score was -0.493.

ATAAGTAGGTTAGGGTCATTCAGAAAGTAGGGAA was tested. Which PBM binding z-score did it give?
The PBM binding z-score was 2.04.

CGAACTAGGTCACCAGGACAGTAAAGAGGTTGGA was tested. Which PBM binding z-score did it give?
Its PBM binding z-score is 0.13.

With ATATGTAGGTGAGGGTCATTCAGAAAGTAGGGAA as the sequence, how does the PBM binding z-score read?
Its PBM binding z-score is 1.43.

For CGAACTAGGTCAGCAGGACAGTGAAGAGGTTGGA, which PBM binding z-score is on record?
Its PBM binding z-score is -0.892.

With CGAACTAGGTCAAAGGACAATGAAAGGCGACGTA as the sequence, how does the PBM binding z-score read?
Its PBM binding z-score is -0.0883.

For CGATCTAGGTCAAAGGACAGTGAAAGGCGACGTA, which PBM binding z-score is on record?
The PBM binding z-score was -0.237.

How did the PBM binding z-score turn out when ATATGTAGGTTAGAGTCATTCAGAAAGTAGGGAA was run?
Its PBM binding z-score is 0.605.

How did the PBM binding z-score turn out when CGAACTAGGTCACCAGGACAGTGAAGAGGTTGGA was run?
The PBM binding z-score was -0.543.
